Data from PubChem BioAssay (NCI).
Several values for one entry are separate records, joined by “and”; a condition that tells them apart may be missing. Equal values may be shown once. Compounds without any hit were thinned out: in the full panel of roughly 83,000, 20% have a hit.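 Values shown are percent growth following 48 h exposure of cells in 96-well plates to a single concentration of compound; below 10 was considered active.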 A number with no mark means an inactive call. Activity calls are given as the source filed them.

The compounds below were run on MDA-MB-468 breast (assay: NCI-60 one-dose screen, 48 h (100 = growth as untreated, 0 = no growth, -100 = all killed)). Conditions: 10 µM unless noted.

Row | SMILES | growth
1 | N#CCN(CC#N)[N+](=O)[O-] | 112%
2 | O=NN(c1ccccc1)c1ccccc1 | 95%
3 | N#CCCNc1ccccc1 | 108%
4 | CC(C)COC(=O)Cc1ccccc1 | 101%
5 | NS(=O)(=O)c1nc[nH]c1[N+](=O)[O-] | 103%
6 | COc1ccc(/C=C(/C(=O)N2CCCC2)c2cc(OC)c(OC)c(OC)c2)cc1N | -4.72% (active)
7 | Cc1cc([N+](=O)[O-])c(Cl)cc1NS(=O)(=O)c1ccccc1 | 59.4%
8 | Oc1cc(N2CC2)c(O)cc1N1CC1 | -62.7% (active)
9 | c1ccc(CSC(c2ccccc2)c2ccccc2)cc1 | 124%
10 | CCOC(=O)[C@@H](C)C[C@H](Cc1ccccc1)NC(=O)c1csc([C@@H](C[C@H](C(C)C)N(C)C(=O)[C@@H](NC(=O)[C@H]2CCCCN2C)C(C)(C)CC)OC(C)=O)n1 | 19.5%
11 | CN(C)C(=O)Oc1ccccc1-c1ccccc1 | 99.7%
12 | CC[C@H](CC[C@@H](C)[C@H]1CC[C@H]2[C@@H]3CC[C@H]4C[C@]5(CC[C@]4(C)[C@H]3CC[C@]12C)OO[C@](C)(C(F)(F)F)O5)C(C)C | 95.2%
13 | COc1cc(C)c(-c2ccc(OC)c(=O)cc2C)c(OC)c1OC | 33.8% and 77.1%
14 | O=[N+]([O-])CC(O)C(Cl)(Cl)Cl (stereo not given) | 102%
15 | O=[N+]([O-])c1ccc(P(=O)(O)O)cc1 | 102%
16 | CC1(C)CC(=O)CC(C)(C)N1N=O | 124%
17 | Cc1cc[n+](CCc2ccccc2)cc1 | 61.2% and 72.9%
18 | Cc1ccc(C(=O)C2CN(C)CCC2(O)c2ccc(C)cc2)cc1 (stereo not given) | 119%
19 | CSc1ccccc1NP1(=O)OCC(C)([N+](=O)[O-])CO1 (stereo not given) | 105%
20 | C[C@]12C[C@H](O)[C@H]3[C@@H](CCC4=CC(=O)CC[C@@]43C)[C@@H]1CC[C@@H]2O | 99.7%

Row | SMILES | growth
21 | COC(=O)[C@H](Cc1ccccc1)NC(=O)c1csc([C@@H](C[C@H](C(C)C)N(C)C(=O)[C@@H](NC(=O)[C@H]2CCCCN2C)C2CC2)OC(C)=O)n1 | -3.15% (active)
22 | CC(C)(N)Cc1ccccc1 | 114%
23 | Oc1ccc2c3c1OC1[C@@H](O)CC[C@@]4(O)[C@@H](C2)N(CC2CCC2)CC[C@]314 (stereo not given in full) | 99.8%
24 | O=C(O)c1ccc(=O)[nH]c1 | 95.8% and 102%
25 | CCOP(=O)(NC[C@H]1O[C@](O)(CO)[C@@H](O)[C@@H]1O)OCC | 107%
26 | CCC(CC)(c1ccccc1)C(OC(N)=O)c1ccccc1 (stereo not given) | 75.8%
27 | Cc1cccc(N=C2c3cc([N+](=O)[O-])ccc3-c3c2cc([N+](=O)[O-])cc3[N+](=O)[O-])c1 | -24.4% (active)
28 | CC(C)=CCC[C@H](C(=O)O)[C@@H]1CC[C@]2(C)C3=C(CC[C@@]12C)[C@@]1(C)CC[C@H](O)C(C)(C)[C@@H]1CC3 | 107%
29 | CO[C@H]1CC[C@@]2(C)C(=CC[C@@H]3[C@@H]2CC[C@]2(C)C(=O)C(=O)C[C@@H]32)C1 | 102%
30 | CN(Cc1cccnc1)N=O | 103%
31 | CC(C)Nc1ccc(Nc2ccccc2)cc1 | 5.88% (active)
32 | COC(=O)C12CC(NC(=O)c3csc([C@@H](C[C@H](C(C)C)N(C)C(=O)[C@@H](NC(=O)[C@H]4CCCCN4C)C4CC4)OC(C)=O)n3)(C1)C2 | 30.1%
33 | CC(=O)O[C@H](C[C@H](C(C)C)N(C)C(=O)[C@@H](NC(=O)[C@H]1CCCN1C)C(C)C)c1nc(C(=O)N[C@@H](Cc2ccccc2)C[C@H](C)C(=O)O)c(C)s1 | 18.7%
34 | O=C(NCc1ccc([N+](=O)[O-])cc1)Nc1ccc(S(=O)(=O)F)cc1 | 40.4%
35 | COC(=O)[C@@H](C)C[C@H](Cc1ccccc1)NC(=O)c1nc([C@@H](C[C@H](C(C)C)N(C)C(=O)[C@@H](NC(=O)[C@H]2CCCCN2C)C(C)C)OC(C)=O)sc1C | 53.2%
36 | O=C1NC(=O)C(O)(C2(O)C(=O)NC(=O)NC2=O)C(=O)N1 | 99.8%
37 | COc1ccc(NC([Se])=NC23CC4CC(CC(C4)C2)C3)cc1 | -15.6% (active)
38 | Cc1cc[c-]cc1.Fc1c[c-]c(-c2ccccn2)c(F)c1.N#CCC[PH+](CCC#N)c1ccccc1.[Pt+2] | 37%
39 | C[n+]1c(/C=C/c2ccc(N(CCCl)CCCl)cc2)sc2ccccc21 | -0.963% (active)
40 | COc1cc(N(CCCl)CCCl)ccc1C=Nc1ccccc1C(=O)O | 63.3%
